# Screening data as filed in PubChem BioAssay.
# An excerpt weighted towards active compounds, which were near 4.3% of everything screened.
# HSF-1 act = increases HSF-1 driven luciferase reporter signal | activation, % at 9 µM | NIH3T3-HGL HSF-1 luciferase reporter, MG132, 8 h; 100% = twice DMSO control signal | 300,000 compounds, 1.7% hits | AID 504408;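 active = mean replicate activation of at least 50% with a set share of replicates each reaching 50%; inconclusive = only one of those two conditions met; inactive = mean below 50% and too few replicates reaching it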;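 note: 0% = median of the neutral control wells and 100% = twice that signal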
# MITF act = increases MITF-driven TRPM1 promoter luciferase signal; SK-MEL-5 TRPM1-promoter luciferase, 24 h; % of positive control, neutral wells = 0; activation, % at 12.5 µM; 300,000 compounds, 0.75% hits; AID 588334;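 active = mean activation of at least 80% with every replicate also reaching 80%; inconclusive = mean reaches 80% but some replicate falls short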;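 note: 0% = neutral control wells and 100% = parthenolide positive control wells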
# HSF1 inhib = HSF1 inhibition; AID 2098; activity change, negative = inhibition, % at 7.5 µM (by protocol); 300,000 compounds, 0.77% hits; NIH3T3-HGL HSE-luciferase, MG132-induced, luminescence 8 h; active compounds read low;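 active = more than half of replicate wells show activity change below -50%, luminescence cut by over half; inconclusive = some wells, but at most half, below -50%; inactive = no replicate well below -50%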;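 note: luciferase reports HSF-1 transcriptional activity via heat shock element; 0% = median of DMSO wells and -100% = zero luminescence signal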
# SMARCA2 activ = increases SMARCA2 function in MMTV reporter cells | MG213 cells, MMTV-luciferase reporter, dexamethasone, overnight | AID 652017 | 370,000 compounds, 1% hits | activation, % at 9.1 µM; in the data active = activation above about 7.8%;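 note: 0% = vehicle wells and 100% = reference activator wells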
# esBAF inh = blocks esBAF chromatin remodeling in mouse ES cells; Bmi1-luciferase knock-in reporter, 24 h; 100% = twice the neutral-well signal; reporter increase, % at 12.5 µM; 350,000 compounds, 2% hits; AID 602393; in the data active = activation above about 40%; inconclusive = no clear call, values can overlap the other calls;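 note: 0% = median of the plate's neutral control wells and 100% = double that signal; a rise in the Bmi1 reporter signal indicates esBAF inhibition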
# Wnt act = activates Wnt/beta-catenin signaling in a reporter cell assay; activator, plate reader; activation, % at 9.35 µM; 300,000 compounds, 1.2% hits; AID 743398; in the data active = activation above about 30%, passing the limit was not always enough; inconclusive = no clear call, values can overlap the other calls;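 note: 0% = neutral control wells and 100% = positive control wells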
# The depositor's hits bear a star; ? = inconclusive; / = no result given.
SMILES,HSF-1 act,MITF act,HSF1 inhib,SMARCA2 activ,esBAF inh,Wnt act
O=C(Nc1ccc2nc(-c3ccccc3)[nH]c2c1)c1ccco1,22.2,/,20.8,5.2,54.4*,53.5*
O=C(NNC(=S)Nc1ccc(Cl)cc1)c1ccccc1OC(F)F,59.3*,2.4,19.3,-2.5,/,-5.7
Cc1cc(=O)oc2cc(NC(=O)c3ccccc3OC(F)F)ccc12,49.6,58.0,21.4,2.2,52.6*,17.0
COc1ccc(N=c2sc3ccccc3n2C)cc1,54.7*,76.6,30.6,6.7,37.9,/
COc1ccc(S(=O)(=O)N(C)C[C@H]2OCCCC[C@@H](C)Oc3ccc(NC(=O)Nc4c(C)noc4C)cc3C(=O)N([C@@H](C)CO)C[C@@H]2C)cc1,/,/,/,/,0.4,/
Cc1nc(SCC(=O)NCC2CCCO2)nc(C)c1C (stereo not given),/,-4.7,/,3.6,-0.1,-0.3
Nc1c(C(=O)c2ccccc2)sc2snc(SCC(=O)c3ccccc3)c12,111.0*,54.7,51.1,2.2,/,/
Nc1nc(-c2ccc(Oc3ccccc3)cc2)cs1,3.1,/,-2.5,3.9,67.9*,8.6
CCN1/C(=C/C=C/c2oc3ccc4ccccc4c3[n+]2CC)Oc2ccc3ccccc3c21,300.3*,/,238.0,/,/,/
C[C@H](CO)N1C[C@H](C)[C@@H](CN(C)CC2CCCCC2)Oc2ccc(NC(=O)NC3CCCCC3)cc2C1=O,/,/,/,/,-12.5,/
O=C(/C=C/Nc1ccc(F)cc1F)c1ccco1,28.2,0.7,9.0,6.9,-31.8,0.5
N#CC(C#N)=C1C=CC=CN1/C(=C\c1ccccc1Cl)C(=O)c1ccccc1,/,-75.2,/,3.0,/,-4.0
Cc1ccc(-c2nc(C#N)c(NCc3ccco3)o2)cc1,27.5,/,23.2,3.3,73.1*,/
CN(CCO)c1nc(N)c2c(N)nc3c(c2c1C#N)CC(=O)N3C1CCCC1,13.7,/,3.1,/,/,/
O=C(COc1ccc(Cl)cc1Cl)NCc1ccco1,/,39.5,/,4.3,24.0,5.6
CCn1c(=O)n(CCc2ccccc2)c(=O)c2c3c(sc21)CCCC3,-9.2,7.3,-2.7,/,-1.7,-3.1
CC(C)NC(=O)NS(=O)(=O)c1cnccc1N1CCCCC1,50.5*,-1.7,26.6,0.4,-7.6,-0.4
C/C=C/c1ccc([C@H]2[C@@H](CO)N(C(=O)NCCC)[C@H]2CNC(=O)C2CC2)cc1,/,/,/,/,-10.4,/
O=C(Cn1cnc2ccccc21)N/N=C/c1ccccc1,-8.0,-4.8,-3.8,-4.6,/,-0.3
Cc1ccc(NC(=O)CN2CCCC2)cc1,-19.5,-9.8,-1.9,-0.6,3.9,6.4
COc1ccccc1N=c1sc2ccccc2n1C,17.1,7.5,4.7,-1.2,11.8,1.4
Nc1nc2ccc(OC(F)(F)F)cc2s1,-45.2,40.8,-29.2,-3.2,43.0*,10.9
CCC(=O)N1C[C@H]2[C@@H](c3ccccc31)[C@H](CO)N2C(=O)Nc1ccccc1F,/,/,/,/,-2.5,/
CCn1c(NC(=S)Nc2ccccc2)nc2ccccc21,-69.1,/,-60.2*,3.3,1.0,33.0*
COCC#Cc1cnc2c(c1)C(=O)N([C@H](C)CO)C[C@@H](C)[C@@H](CN(C)C(=O)C1CCCCC1)O2,/,/,/,/,-3.2,/
SMILES,HSF-1 act,MITF act,HSF1 inhib,SMARCA2 activ,esBAF inh,Wnt act
COc1ccc(CCN2CC(C(=O)N3CCC(OC)CC3)CCC2=O)cc1 (stereo not given),-0.9,6.8,3.0,-1.1,3.9,0.1
N/C(=N\OC(=O)c1ccoc1)c1ccc(Br)cc1,69.5*,92.9*,30.0,7.8*,44.4*,42.0*
CCC(=O)N1C[C@@H](C)[C@@H](OC)CN(C)C(=O)c2ccc(NC(=O)C3CC3)cc2OC[C@@H]1C,/,/,/,/,-0.1,/
CN(NC1OC(=O)c2ccccc21)c1ncc(Cl)cc1C(F)(F)F (stereo not given),66.3*,/,36.7,-1.7,/,0.3
c1ccc(COc2ccc(OCCN3CCCC3)cc2)cc1,8.1,56.3,3.6,0.0,/,/
CCCC(=O)Nc1ccc2c(c1)C(=O)N(C)C[C@@H](OC)[C@@H](C)CN(C)[C@@H](C)CO2,/,/,/,/,2.8,/
COc1cccc(/C=N/Nc2ccc([N+](=O)[O-])cc2)c1O,?,104.3*,18.2,4.2,31.0,39.9*
